In PubChem BioAssay (EPA / NIEHS):
Calls of active or inactive are those of the source. How the source made its calls: active means hit-call score of the fitted dose curve at least 0.9, where 1 is the maximum; inactive means score below 0.9.

Legend:
Settings in all cases: mRNA level, 48 h; actives raise or lower the signal
[1] = read-out: Lipoprotein lipase (LPL), LPL (gene 4023); assay: LTEA_HepaRG_LPL: Life Technologies and Expression Analysis (LTEA) Assay for Lipoprotein lipase (LPL) using HepaRG (AID 2283515)
Procedure, shortened: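 Read-out is LPL transcript level by qRT-PCR, normalized to three housekeeping genes and fitted bidirectionally against the DMSO control. Human HepaRG cells received chemicals for 48 h at up to 100 uM.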

[2] = read-out: MicroRNA 122 (MIR122), gene 406906; assay: LTEA_HepaRG_MIR122: Life Technologies and Expression Analysis (LTEA) Assay for MicroRNA 122 (MIR122) using HepaRG (AID 2283516); further: the transcript read is the microRNA miR-122
Procedure, shortened: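 HepaRG, 48 h exposure, 8-pt half-log from 100 uM, 0.5% DMSO; TaqMan qRT-PCR; bidirectional fit vs DMSO.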

[3] = read-out: matrix metalloproteinase-10 (MMP10), MMP10 (gene 4319); assay: LTEA_HepaRG_MMP10: Life Technologies and Expression Analysis (LTEA) Assay for matrix metalloproteinase-10 (MMP10) using HepaRG (AID 2283517)
Procedure, shortened: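 Gain or loss of MMP10 mRNA is fitted relative to the 0.5% DMSO vehicle. The human hepatic line HepaRG receives a 48-hour serum-free exposure, in duplicate, with a maximum concentration of 100 uM.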

[4] = read-out: MYC, MYC (gene 4609); assay: LTEA_HepaRG_MYC: Life Technologies and Expression Analysis (LTEA) Assay for MYC using HepaRG (AID 2283518)
Procedure, shortened: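 MYC transcript changes, up or down relative to 0.5% DMSO, from TaqMan qRT-PCR normalized to three housekeeping genes. Human HepaRG cultures received chemicals for 48 h at eight half-log concentrations up to 100 uM, in duplicate.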

[5] = read-out: matrix metalloproteinase-3 (MMP3), MMP3 (gene 4314); assay: LTEA_HepaRG_MMP3: Life Technologies and Expression Analysis (LTEA) Assay for matrix metalloproteinase-3 (MMP3) using HepaRG (AID 2283519)
Procedure, shortened: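 HepaRG, human; 48 h dosing, 8 conc. (max 100 uM, half-log), duplicate, 0.5% DMSO. Readout: MMP3 transcript by Fluidigm TaqMan qRT-PCR, ACTB/GAPDH/POLR2A-normalised. Gain or loss fitted vs DMSO.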

[6] = read-out: Paternally Expressed 10 (PEG10), PEG10 (gene 23089); assay: LTEA_HepaRG_PEG10: Life Technologies and Expression Analysis (LTEA) Assay for Paternally Expressed 10 (PEG10) using HepaRG (AID 2283520);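 on AC50: PEG10 transcript by qRT-PCR normalised to ACTB GAPDH and POLR2A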
Procedure, shortened: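 Chemicals tested on HepaRG cells for 48 h, highest concentration 100 uM. PEG10 expression assessed by qRT-PCR relative to DMSO control.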

[7] = read-out: Nuclear factor NF-kappa-B p105 subunit (Homo sapiens) (UniProt P19838); assay: LTEA_HepaRG_NFKB1: Life Technologies and Expression Analysis (LTEA) Assay for Nuclear Factor Kappa B Subunit 1 (NFKB1) using HepaRG (AID 2283521)
Procedure, shortened: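 Differentiated human HepaRG cells in serum-free induction medium with 0.5% DMSO were exposed for 48 h to eight half-log concentrations, top 100 uM, in duplicate. NFKB1 mRNA measured by Fluidigm TaqMan qRT-PCR, normalised to ACTB, GAPDH and POLR2A; bidirectional fit versus DMSO.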

[8] = read-out: Protein phosphatase 2A (PPP2R4), PTPA (gene 5524); assay: LTEA_HepaRG_PPP2R4: Life Technologies and Expression Analysis (LTEA) Assay for Protein phosphatase 2A (PPP2R4) using HepaRG (AID 2283522)
Procedure, shortened: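 Gene-expression endpoint in HepaRG hepatic cells: 48 h treatment across eight half-log concentrations up to 100 uM in 0.5% DMSO. PPP2R4 mRNA by qRT-PCR, normalized to three endogenous control genes.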

[9] = read-out: Phosphatase and tensin (PTEN), PTEN (gene 5728); assay: LTEA_HepaRG_PTEN: Life Technologies and Expression Analysis (LTEA) Assay for Phosphatase and tensin (PTEN) using HepaRG (AID 2283523)
Procedure, shortened: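 Read-out is PTEN transcript level by multiplexed TaqMan qRT-PCR after 48 h chemical treatment of human HepaRG cultures in serum-free induction medium. Concentrations spanned 100 uM downward in half-log steps, 0.5% DMSO throughout; activity fitted in both directions against vehicle.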

[10] = read-out: solute carrier (SLC22A1), SLC22A1 (gene 6580); assay: LTEA_HepaRG_SLC22A1: Life Technologies and Expression Analysis (LTEA) Assay for solute carrier (SLC22A1) using HepaRG (AID 2283524)
Procedure, shortened: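 HepaRG (human liver line), 48 h dosing in serum-free induction medium; 8 conc., half-log down from 100 uM, 0.5% DMSO vehicle, duplicates. Endpoint: SLC22A1 mRNA, qRT-PCR, housekeeping-normalized; gain/loss fit vs DMSO.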

[11] = read-out: Pyruvate Dehydrogenase Kinase 4 (PDK4), PDK4 (gene 5166); assay: LTEA_HepaRG_PDK4: Life Technologies and Expression Analysis (LTEA) Assay for Pyruvate Dehydrogenase Kinase 4 (PDK4) using HepaRG (AID 2283525)
Procedure, shortened: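 In this multiplexed human HepaRG expression assay, cells are treated 48 h with test chemicals across an eight-point range starting at 100 uM. PDK4 mRNA changes, normalized to ACTB/GAPDH/POLR2A, are fitted in both directions relative to vehicle.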

[12] = read-out: NAD(P)H dehydrogenase [quinone] 1 (NQO1), NQO1 (gene 1728); assay: LTEA_HepaRG_NQO1: Life Technologies and Expression Analysis (LTEA) Assay for NAD(P)H dehydrogenase [quinone] 1 (NQO1) using HepaRG (AID 2283526)
Procedure, shortened: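 Human HepaRG hepatic cells received chemicals for 48 h in serum-free induction medium with 0.5% DMSO, up to 100 uM. Expression was assessed by TaqMan qRT-PCR against housekeeping controls and fitted bidirectionally against DMSO.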

[13] = read-out: Nuclear factor erythroid 2-related factor 2 (Homo sapiens) (UniProt Q16236); assay: LTEA_HepaRG_NFE2L2: Life Technologies and Expression Analysis (LTEA) Assay for Nuclear factor erythroid 2-related factor 2 (NFE2L2) Transcription Factor using HepaRG (AID 2283527);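 further: TaqMan qRT-PCR transcript level normalised to ACTB GAPDH and POLR2A housekeeping genes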
Procedure, shortened: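 Transcript level of NFE2L2 is the read-out, measured by microfluidic TaqMan qRT-PCR and normalized to three housekeeping genes. Human HepaRG cultures received test chemical for 48 h at up to 100 uM in half-log steps. Gain or loss of signal is fitted relative to 0.5% DMSO.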

[14] = read-out: succinate dehydrogenase complex iron sulfur subunit B (SDHB), SDHB (gene 6390); assay: LTEA_HepaRG_SDHB: Life Technologies and Expression Analysis (LTEA) Assay for succinate dehydrogenase complex iron sulfur subunit B (SDHB) using HepaRG (AID 2283528)
Procedure, shortened: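 HepaRG cells (~100,000/well, plated 48 h) exposed in duplicate for 48 h in serum-free induction medium to 8-point half-log series from 100 uM in 0.5% DMSO; mRNA by qRT-PCR normalised to ACTB, GAPDH, POLR2A; bidirectional fit versus DMSO.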

[15] = read-out: Signal transducer and activator of transcription 3 (Homo sapiens) (UniProt P40763); assay: LTEA_HepaRG_STAT3: Life Technologies and Expression Analysis (LTEA) Assay for Signal transducer and activator of transcription (STAT3) using HepaRG (AID 2283529)
Procedure, shortened: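 Read-out is STAT3 mRNA level by qRT-PCR, normalized to three housekeeping genes, in human HepaRG liver cells treated for 48 h. Concentrations ran from 100 uM downward in half-log steps; curves were fitted for gain or loss relative to 0.5% DMSO.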

[16] = read-out: solute carrier (SLCO1B1), SLCO1B1 (gene 10599); assay: LTEA_HepaRG_SLCO1B1: Life Technologies and Expression Analysis (LTEA) Assay for solute carrier (SLCO1B1) using HepaRG (AID 2283530)
Procedure, shortened: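 SLCO1B1 transcript levels were quantified by TaqMan qRT-PCR using three housekeeping genes for normalization. This followed 48 h chemical exposure (100 uM top, half-log, 8 points, 0.5% DMSO) of HepaRG liver cells, with gain or loss fitted relative to DMSO.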

[17] = read-out: Transforming Growth Factor (TGFA), TGFA (gene 7039); assay: LTEA_HepaRG_TGFA: Life Technologies and Expression Analysis (LTEA) Assay for Transforming Growth Factor (TGFA) using HepaRG (AID 2283532)
Procedure, shortened: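 HepaRG (human liver line), 48 h exposure, 8 conc. half-log down from 100 uM, 0.5% DMSO vehicle, duplicates; serum-free induction medium. TGFA mRNA by TaqMan qRT-PCR, ACTB/GAPDH/POLR2A normalization; gain/loss fit vs DMSO.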

[18] = read-out: Transforming Growth Factor (TGFB1), TGFB1 (gene 7040); assay: LTEA_HepaRG_TGFB1: Life Technologies and Expression Analysis (LTEA) Assay for Transforming Growth Factor (TGFB1) Transporter using HepaRG (AID 2283533)
Procedure, shortened: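 TGFB1 transcript measured by qRT-PCR with normalisation to three housekeeping genes (ACTB, GAPDH, POLR2A); human HepaRG line treated in duplicate for 48 hr with an 8-point series topping at 100 uM, 0.5% DMSO vehicle, bidirectionally fitted.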

[19] = read-out: TIMP1, TIMP1 (gene 7076); assay: LTEA_HepaRG_TIMP1: Life Technologies and Expression Analysis (LTEA) Assay for TIMP1 using HepaRG (AID 2283534);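 further: TaqMan qRT-PCR signal normalized to ACTB GAPDH and POLR2A housekeeping genes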
Procedure, shortened: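 Bidirectional change in TIMP1 transcript versus 0.5% DMSO, measured by TaqMan qRT-PCR with three housekeeping genes for normalization. HepaRG human liver cells dosed 48 h in duplicate, top concentration 100 uM with half-log dilutions.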

[20] = read-out: sulfotransferase 2A1 (SULT2A1), SULT2A1 (gene 6822); assay: LTEA_HepaRG_SULT2A1: Life Technologies and Expression Analysis (LTEA) Assay for sulfotransferase 2A1 (SULT2A1) using HepaRG (AID 2283531)
Procedure, shortened: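 Expression change of SULT2A1, by qRT-PCR with three housekeeping-gene normalization, was scored bidirectionally versus DMSO. Cells: differentiated HepaRG, dosed in duplicate for 48 h across 8 points, highest 100 µM, half-log dilution, 0.5% DMSO.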

Nuclear factor NF-kappa-B p105 subunit (Homo sapiens), sequence (P19838 whole entry, looked up): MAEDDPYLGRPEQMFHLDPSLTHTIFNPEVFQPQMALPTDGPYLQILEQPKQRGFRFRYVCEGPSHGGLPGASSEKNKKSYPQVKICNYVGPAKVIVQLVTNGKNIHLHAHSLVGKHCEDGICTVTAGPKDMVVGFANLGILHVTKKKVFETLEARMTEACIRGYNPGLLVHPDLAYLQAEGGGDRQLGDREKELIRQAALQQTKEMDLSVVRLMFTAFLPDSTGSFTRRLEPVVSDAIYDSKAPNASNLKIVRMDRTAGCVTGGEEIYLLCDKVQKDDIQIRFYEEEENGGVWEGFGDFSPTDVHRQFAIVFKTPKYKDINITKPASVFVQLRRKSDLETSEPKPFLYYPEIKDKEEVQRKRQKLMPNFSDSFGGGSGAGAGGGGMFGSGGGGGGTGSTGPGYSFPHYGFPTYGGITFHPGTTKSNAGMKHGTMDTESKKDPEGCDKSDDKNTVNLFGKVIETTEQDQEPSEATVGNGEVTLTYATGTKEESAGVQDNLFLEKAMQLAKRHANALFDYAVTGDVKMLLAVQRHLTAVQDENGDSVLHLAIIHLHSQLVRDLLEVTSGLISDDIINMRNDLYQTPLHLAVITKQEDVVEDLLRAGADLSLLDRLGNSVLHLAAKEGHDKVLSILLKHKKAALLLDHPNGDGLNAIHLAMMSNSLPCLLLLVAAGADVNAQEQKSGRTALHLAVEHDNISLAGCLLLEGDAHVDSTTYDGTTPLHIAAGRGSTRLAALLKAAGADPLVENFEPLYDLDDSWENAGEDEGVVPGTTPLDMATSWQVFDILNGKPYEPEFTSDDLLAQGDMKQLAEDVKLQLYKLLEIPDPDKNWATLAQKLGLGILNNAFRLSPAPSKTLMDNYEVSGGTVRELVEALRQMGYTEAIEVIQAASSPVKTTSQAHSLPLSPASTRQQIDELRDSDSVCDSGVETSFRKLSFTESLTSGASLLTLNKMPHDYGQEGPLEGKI
Nuclear factor erythroid 2-related factor 2 (Homo sapiens), sequence (Q16236 whole entry, looked up): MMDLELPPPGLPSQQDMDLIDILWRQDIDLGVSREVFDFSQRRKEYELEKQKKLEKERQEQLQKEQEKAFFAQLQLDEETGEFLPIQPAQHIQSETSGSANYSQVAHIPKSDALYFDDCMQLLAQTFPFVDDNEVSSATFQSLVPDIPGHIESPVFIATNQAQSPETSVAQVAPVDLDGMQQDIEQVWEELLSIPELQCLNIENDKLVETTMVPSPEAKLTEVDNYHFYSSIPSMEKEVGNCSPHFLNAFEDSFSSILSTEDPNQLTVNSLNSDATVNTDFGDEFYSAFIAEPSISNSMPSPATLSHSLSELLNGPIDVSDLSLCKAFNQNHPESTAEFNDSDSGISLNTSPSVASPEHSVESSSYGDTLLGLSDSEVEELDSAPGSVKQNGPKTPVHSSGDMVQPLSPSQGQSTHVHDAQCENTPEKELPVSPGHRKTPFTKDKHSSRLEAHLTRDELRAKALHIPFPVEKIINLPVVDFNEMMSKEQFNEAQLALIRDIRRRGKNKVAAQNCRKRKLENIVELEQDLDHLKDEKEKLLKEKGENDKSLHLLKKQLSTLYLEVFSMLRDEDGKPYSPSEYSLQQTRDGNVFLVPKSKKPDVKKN
Signal transducer and activator of transcription 3 (Homo sapiens), sequence (P40763 whole entry, looked up): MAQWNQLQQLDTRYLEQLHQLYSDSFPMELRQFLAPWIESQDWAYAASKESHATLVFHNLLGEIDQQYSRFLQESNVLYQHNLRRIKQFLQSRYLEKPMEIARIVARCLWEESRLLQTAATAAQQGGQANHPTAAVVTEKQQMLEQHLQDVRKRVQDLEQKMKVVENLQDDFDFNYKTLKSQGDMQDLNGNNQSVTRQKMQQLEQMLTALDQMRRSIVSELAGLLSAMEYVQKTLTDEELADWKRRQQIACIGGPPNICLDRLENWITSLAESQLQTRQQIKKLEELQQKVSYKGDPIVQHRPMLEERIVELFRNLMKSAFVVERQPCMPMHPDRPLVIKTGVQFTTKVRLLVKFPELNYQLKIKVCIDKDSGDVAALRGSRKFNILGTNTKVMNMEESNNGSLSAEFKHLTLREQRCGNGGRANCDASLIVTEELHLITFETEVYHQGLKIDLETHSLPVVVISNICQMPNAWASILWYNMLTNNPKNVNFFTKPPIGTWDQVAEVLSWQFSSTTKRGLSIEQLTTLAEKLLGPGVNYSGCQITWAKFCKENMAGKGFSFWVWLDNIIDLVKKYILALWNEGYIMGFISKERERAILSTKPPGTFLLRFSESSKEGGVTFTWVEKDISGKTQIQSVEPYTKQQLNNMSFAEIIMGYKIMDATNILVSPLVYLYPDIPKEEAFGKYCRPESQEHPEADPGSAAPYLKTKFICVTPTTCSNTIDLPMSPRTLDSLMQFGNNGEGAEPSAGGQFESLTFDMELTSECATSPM

O=C=NCCCCCCN=C=O
outcome [1]: inactive | outcome [2]: inactive | outcome [3]: inactive | outcome [4]: inactive | outcome [5]: inactive | outcome [6]: inactive | outcome [7]: inactive | outcome [8]: inactive | outcome [9]: inactive | outcome [10]: inactive | outcome [11]: inactive | outcome [12]: inactive | outcome [13]: inactive | outcome [14]: inactive | outcome [15]: inactive | outcome [16]: inactive | outcome [17]: inactive | outcome [18]: inactive | outcome [19]: inactive

O=C(O)c1ccccc1-n1cc(C(=O)O)c(=O)c2cc(Nc3c(F)cc(F)cc3Cl)c(Cl)cc21
outcome [1]: inactive | outcome [2]: inactive | outcome [3]: inactive | outcome [4]: inactive | outcome [5]: inactive | AC50 [6]: 21.1 µM (active) | outcome [7]: inactive | outcome [8]: inactive | outcome [9]: inactive | outcome [10]: inactive | outcome [11]: inactive | outcome [12]: inactive | outcome [13]: inactive | outcome [14]: inactive | outcome [15]: inactive | outcome [16]: inactive | outcome [20]: inactive | outcome [17]: inactive | outcome [18]: inactive | outcome [19]: inactive

Cc1cccc2ccccc12
outcome [1]: inactive | outcome [2]: inactive | outcome [3]: inactive | outcome [4]: inactive | outcome [5]: inactive | outcome [6]: inactive | outcome [7]: inactive | outcome [8]: inactive | outcome [9]: inactive | outcome [10]: inactive | outcome [11]: inactive | outcome [12]: inactive | outcome [13]: inactive | outcome [14]: inactive | outcome [15]: inactive | outcome [16]: inactive | outcome [17]: inactive | outcome [18]: inactive | outcome [19]: inactive
